We go through 16 molecules from PubChem BioAssay (NCI).

“And” between values parts separate entries of the source, which are not always exact repeats. Identical values can stand only once. About 79,000 compounds went through this panel and 15% of them were active in at least one assay; those are over-represented in the sample as a whole. The source made the active and inactive calls. Cut-off read from the data, not from the text of the source: active = growth inhibition above about 70%; inactive = the rest.

The nature of this assay: NCI Yeast Anticancer Drug Screen. Data for the rad50 strain (AID 155).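 Note: 0% = growth of vehicle-only cultures of the same strain.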 The following applies: S. cerevisiae rad50 strain growth inhibition; at 50.0 µM; stronger effect = higher value. In a few lines:
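Compounds were tested on a yeast strain with an engineered DNA damage repair alteration; the reported value is growth inhibition normalised to vehicle treatment.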
As for `O=C(Cc1ccccc1)Oc1ccc2c(-c3ccccc3)c(C(=O)Nc3ccc(Cl)cc3)c(=O)oc2c1`, the growth inhibition is 6.75% (inactive).
To `Cc1ccc(CCl)c(C)c1` belongs -21.1% (inactive).
To `COC1C(=[N+]=[N-])C(=O)NC(=O)N1C` (stereo unspecified) belongs 21% (inactive); to `O=C(O)CC(=O)O.[Ti].[c-]1[c-][c-][cH-][c-]1.[c-]1[c-][c-][cH-][c-]1`, -12.4% (inactive).
To `CCOc1ccc(Nc2nc(=O)[nH]c3ccccc23)cc1CN(CCCl)CCCl` belongs 18.7% (inactive); to `CCC[C@H]1CCCCN1`, 27.1% (inactive); to `CN(C)CCNC(=O)c1cccc(COC(=O)Nc2ccc(N(CCCl)CCCl)cc2)c1[N+](=O)[O-]`, -3.55% (inactive).
Take `CCOC(=O)/C=C1\Nc2ccccc2C(c2ccccc2)=NC1OC(C)=O` (stereo unspecified): the growth inhibition is 39.1% (inactive).
To `O=C1NC(=O)C(CC(C(=O)C(=O)Nc2ccccc2Cl)C(=O)c2ccc3ccccc3c2)C(=O)N1` (stereo unspecified) belongs -27.7% (inactive).
In the case of `NC(=O)OCCc1c2ccccc2nc2ccccc12`, the growth inhibition is 19.6% (inactive) and 47.6% (inactive).
Consider `CNC(=O)Oc1ccc2c(C)cc(=O)oc2c1`, for which the growth inhibition is 21.1% (inactive).
For `COc1cc2c(c(OC)c1OC)-c1ccc(O)cc1C(NC(C)=O)CC2` (stereo unspecified), the growth inhibition was -13.2% (inactive).
To `CC(CN1CCCCCC1)C(C#N)(c1ccccc1)c1ccccc1` (stereo unspecified) belongs 7.4% (inactive); to `O=C1C=CC(=O)c2c(O)cccc21`, 27.4% (inactive).
To `CC(=O)C1C(c2ccccc2)C2(C)OC(=O)C(C#N)C12C` (stereo unspecified) belongs -17.6% (inactive).
To `O=C(O)c1ccccc1.O=C(O)c1ccccc1.O=C(O)c1ccccc1.O=C(O)c1ccccc1.[Cu].[Cu]` belongs 17.4% (inactive).
